Laboratory results: PubChem BioAssay
Inconclusive results are not listed. Calls of active or inactive are those of the source.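 Rule for the calls, unless noted: active = Her2 level under about 52% in both replicate screens, with viability over 70% of control (limit read from the data); inconclusive = Her2 under the limit in one screen only, or viability under 70%; inactive = Her2 level above the set limit.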

Tests used:
[1] = Her2 expression decrease, cell viability multiplex – SKBR3 breast tumor cells, AlphaScreen, ATP viability, primary screen (AID 461); conditions: SKBR3 Her2 protein level, 18-24 h, measured here: SKBR3 viability, ATP luminescence, at 10 µM;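 for Her2 level: lower value means less Her2 protein in the cells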;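 for viability: percent of carrier control wells set as 100% viability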
[2] = target: Receptor tyrosine-protein kinase erbB-2 (Homo sapiens) (UniProt P04626); assay: as above; conditions: 18-24 h, at 10 µM, stronger effect = lower value
Sequence of Receptor tyrosine-protein kinase erbB-2 (Homo sapiens) (P04626 whole entry, looked up): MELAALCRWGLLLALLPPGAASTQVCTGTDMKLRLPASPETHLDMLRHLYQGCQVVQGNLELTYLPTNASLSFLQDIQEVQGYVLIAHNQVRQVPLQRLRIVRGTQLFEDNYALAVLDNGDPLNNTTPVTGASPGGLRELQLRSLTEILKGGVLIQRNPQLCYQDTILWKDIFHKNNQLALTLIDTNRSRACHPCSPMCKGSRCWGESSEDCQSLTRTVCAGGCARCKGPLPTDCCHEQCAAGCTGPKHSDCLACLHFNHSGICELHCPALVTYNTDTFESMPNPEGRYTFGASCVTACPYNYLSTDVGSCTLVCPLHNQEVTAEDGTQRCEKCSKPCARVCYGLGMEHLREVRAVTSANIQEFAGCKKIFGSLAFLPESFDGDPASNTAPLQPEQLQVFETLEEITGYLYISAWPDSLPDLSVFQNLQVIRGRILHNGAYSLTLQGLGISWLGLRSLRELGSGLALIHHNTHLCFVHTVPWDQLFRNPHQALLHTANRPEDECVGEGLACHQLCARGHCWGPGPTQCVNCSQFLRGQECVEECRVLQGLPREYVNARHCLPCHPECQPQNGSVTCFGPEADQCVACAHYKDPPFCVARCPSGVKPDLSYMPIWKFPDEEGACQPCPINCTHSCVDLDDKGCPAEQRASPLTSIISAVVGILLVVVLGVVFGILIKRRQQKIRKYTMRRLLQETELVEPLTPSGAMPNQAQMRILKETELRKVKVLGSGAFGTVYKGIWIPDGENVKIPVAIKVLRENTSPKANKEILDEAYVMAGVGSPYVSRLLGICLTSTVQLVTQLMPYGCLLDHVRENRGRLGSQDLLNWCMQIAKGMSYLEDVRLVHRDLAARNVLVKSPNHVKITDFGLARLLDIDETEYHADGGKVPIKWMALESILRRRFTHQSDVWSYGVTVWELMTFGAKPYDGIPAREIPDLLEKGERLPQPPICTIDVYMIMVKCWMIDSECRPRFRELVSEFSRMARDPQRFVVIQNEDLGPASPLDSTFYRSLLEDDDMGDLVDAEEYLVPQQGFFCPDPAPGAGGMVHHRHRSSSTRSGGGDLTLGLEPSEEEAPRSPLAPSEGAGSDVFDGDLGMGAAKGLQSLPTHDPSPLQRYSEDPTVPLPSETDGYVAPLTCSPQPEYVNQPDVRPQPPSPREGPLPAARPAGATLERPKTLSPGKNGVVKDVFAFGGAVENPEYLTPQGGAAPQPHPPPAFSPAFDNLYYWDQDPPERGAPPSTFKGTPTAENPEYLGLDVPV

[3] = reduced viability of SK-BR-3 breast cancer cells – cell-based, 24 h, human, pilot screen (AID 572;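 active = viability at or below 10% of carrier control in both of two separate runs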;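 note: compound exposure lasted between 18 and 24 h rather than exactly 24 h; 100% = carrier-treated control wells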); conditions: SK-BR-3 viability, CellTiter-Glo luminescence, at 10 µM, stronger effect = lower value
[4] = HUVEC growth inhibition – cell-based, human, primary screen (AID 575;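 active = viability at or below 30% in both replicate assays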;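 note: 100% = median of untreated cell wells with 0.1% DMSO on each plate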); conditions: HUVEC proliferation, CellTiter-Glo luminescence, 72 h; at 10 µM; stronger effect = lower value
[5] = H69AR cell proliferation blockers – human, duplicate replicates, primary screen (AID 580;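 active = viability at or under a set limit in both replicates, limit being median viability minus 3 SD, cut at about 48% in these data, passing the limit was not always enough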;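 note: 100% = mean luminescence of untreated wells and 0% = no signal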); conditions: H69AR lung tumor cells viability, ATP luminescence, 72 h; at 10 µM; stronger effect = lower value
[6] = MRP1 drug-resistance reversers in H69AR cells – cell-based, doxorubicin co-treatment, pilot screen (AID 601;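 active = viability loss from added drug above about 55%, and viability with drug at most 40%, in both replicates, limit read from the data, passing the limit was not always enough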); conditions: CellTiter-Glo, 72 h, at 10 µM; for differential viability (reversal): stronger effect = higher value
[7] = yeast transport mutant growth inhibition pilot in 384-well plates, post-Golgi transport modulator project (AID 636; in the data active = inhibition above about 31%); conditions: absorbance 615 nm, about 18 h, stronger effect = higher value
[8] = growth suppression of yeast trafficking mutant, preliminary HTS, modulators of trafficking downstream of Golgi apparatus project, 1536-format plate, OD 615 nm (AID 637; in the data active = inhibition above about 30%); conditions: yeast transport mutant growth, absorbance 615 nm, 18 h; stronger effect = higher value
[9] = S. cerevisiae growth inhibition in permissive medium (OD615), pilot counter-assay for S. cerevisiae lifespan shortening project, permissive growth control (AID 705;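 active = growth inhibition above 25% in both replicates, a cutoff set 3 SD above the mean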); conditions: OD615, 24 h, at 10 µM, stronger effect = higher value
[10] = S. cerevisiae growth inhibition in restrictive medium, OD615, pilot screen, restrictive growth control, yeast lifespan reduction project (AID 706;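 active = growth inhibition above a set limit, 3 SD over mean compound inhibition, in both replicates, cut at about 43% in these data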;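 note: modified DeaD lifespan yeast strain shifted to restrictive glucose medium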); conditions: OD615, 48 h, at 10 µM, stronger effect = higher value
[11] = doxorubicin toxicity protection in MRP-1 cells – H69AR cells, CellTiter-Glo, duplicate, MRP-1 activator project, pilot screen (AID 807;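 active = viability increase at or above a cutoff of the median across tested compounds plus 3 SD, cut at about 8.5% in these data, passing the limit was not always enough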;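 note: compound pretreatment 18-22 h then 72 h combined with doxorubicin; 0% = doxorubicin alone and 100% = vehicle without doxorubicin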); conditions: H69AR viability with doxorubicin, CellTiter-Glo luminescence; at 10 µM; stronger effect = higher value
[12] = viability of HCT116 without oncogenic beta-catenin – human colon tumor cells, pilot screen (AID 823;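 active = cell viability at or below a set limit in both duplicate runs, the limit being the all-compound median minus 4 SD, cut at about 23% in these data, passing the limit was not always enough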;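 note: 0% = wells killed by 20 µM Hyamine and 100% = untreated DMSO cell wells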); conditions: HCT116 beta-catenin knockout viability, CellTiter-Glo, 60 h; at 10 µM; stronger effect = lower value
[13] = viability of PTEN-null HCT116 cells – cell-based, HCT116 clonal line, CellTiter-Glo, pilot screen (AID 824;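 active = viability at or below 27.92% in each of two runs, the all-compound median minus 4 SD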;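 note: 0% = 20 µM Hyamine control and 100% = vehicle cell control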); conditions: HCT116 PTEN-deleted viability, 60 h, at 10 µM, stronger effect = lower value
[14] = RAM pathway blockade in budding yeast – dse1pr::URA3 reporter, 5-FOA selection, pilot screen (AID 869;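 active = inhibition over a set limit, the all-compound mean plus 3 SD, in both replicate runs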;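 note: 0% = DMSO wells with no growth and 100% = 10 µM 1-NA-PP1 with full growth; RAM network block rescues cells from 5-FOA so hits raise OD615 growth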); conditions: S. cerevisiae dse1pr::URA3 5-FOA growth, OD615, 2 d; at 10 µM; stronger effect = higher value; strain carries analog-sensitive mutant Cbk1 kinase
[15] = RAM signaling pathway blockade in yeast – S. cerevisiae, Pdr1DBD-CYC8 efflux-inhibited sensitized strain, primary screen (AID 1298;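 active = RAM network inhibition above 8.4% in each of two replicates, 3 SD over the compound average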;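 note: 0% = DMSO untreated cells without growth and 100% = 10 µM 1-NA-PP1 full growth; higher means more yeast growth rescued from 5-FOA killing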); conditions: S. cerevisiae cbk1-as DSE1-URA3 strain, 5-FOA growth OD615, 2 d; at 50 µM; stronger effect = higher value
[16] = H69AR cells + 2 uM doxorubicin, measured here: viability with 2 uM doxorubicin, stronger effect = lower value
[17] = H69AR cells, compound alone cytotoxicity

CCc1ccc(C2CC(c3cccc(OC)c3)n3nc(N)nc3N2)cc1 (centres undefined)
105%: viability [6, 17]
inactive: Her2 level [2] 92% | viability [3] 90% | viability [4] 113% | viability [5] 105% | differential viability (reversal) ([6]; H69AR cells + 2 uM doxorubicin) 7.42% | inhibition [7] 2.31% | inhibition [8] 4.83% | growth inhibition [9] -0.21% | growth inhibition [10] 12% | viability increase [11] 2.74% | viability [12] 93.3% | viability [13] 81.1% | inhibition [14] 1.21% | RAM network inhibition [15] 4.95%
97.5%: viability [6, 16]
90%: viability [1]

COc1nnc(-c2ccc(C)c(S(=O)(=O)NCCO)c2)c2ccccc12
inactive: Her2 level [2] 108% | viability [3] 93.5% | viability [4] 110% | viability [5] 87.9% | differential viability (reversal) ([6]; H69AR cells + 2 uM doxorubicin) -2.42% | inhibition [7] -1.04% | inhibition [8] -6% | growth inhibition [9] -0.385% | growth inhibition [10] 10% | viability increase [11] -1.67% | viability [12] 106% | viability [13] 101% | inhibition [14] -0.06% | RAM network inhibition [15] 2.58%
87.9%: viability [6, 17]
90.3%: viability [6, 16]
93.5%: viability [1]

CN1CCN(C2=C(Cl)C(=O)N(c3cccc(Cl)c3)C2=O)CC1
inactive: Her2 level [2] 96.5% | viability [3] 80.5% | viability [4] 87.7% | viability [5] 85% | differential viability (reversal) ([6]; H69AR cells + 2 uM doxorubicin) 4.44% | inhibition [7] 0.26% | inhibition [8] 5.67% | growth inhibition [9] -16.8% | growth inhibition [10] -5.5% | viability increase [11] -1.68% | viability [12] 96.3% | viability [13] 104% | inhibition [14] 0.75% | RAM network inhibition [15] 2.62%
85%: viability [6, 17]
80.5%: viability [1] | viability [6, 16]

CCOc1ccc(C2CC(c3ccccc3C)n3nc(N)nc3N2)cc1 (centres undefined)
87.5%: viability [1]
102%: viability [6, 16]
87.9%: viability [6, 17]
inactive: Her2 level [2] 93.5% | viability [3] 87.5% | viability [4] 87.9% | viability [5] 87.9% | differential viability (reversal) ([6]; H69AR cells + 2 uM doxorubicin) -14.3% | inhibition [7] -2.82% | inhibition [8] -3% | growth inhibition [9] -4.05% | growth inhibition [10] 0.985% | viability increase [11] -1.27% | viability [12] 93.8% | viability [13] 83.3% | inhibition [14] 1.23% | RAM network inhibition [15] 5.2%

COc1cc2c(cc1OC)C(C)N(C(=O)Cn1ncc3c1-c1ccccc1OC3)CC2 (centres undefined)
87.2%: viability [6, 17]
inactive: Her2 level [2] 104% | viability [3] 90.5% | viability [4] 111% | viability [5] 87.2% | differential viability (reversal) ([6]; H69AR cells + 2 uM doxorubicin) 0.365% | inhibition [7] -2.31% | inhibition [8] 2.33% | growth inhibition [9] -9.09% | growth inhibition [10] -8.14% | viability increase [11] -2.56% | viability [12] 89.5% | viability [13] 89.8% | inhibition [14] 0.41% | RAM network inhibition [15] 1.88%
86.9%: viability [6, 16]
90.5%: viability [1]

CC(=NCC1CCNCC1)C1=C(O)CC(C)(C)CC1=O
106%: viability [6, 17]
inactive: Her2 level [2] 95.5% | viability [3] 79% | viability [4] 107% | viability [5] 106% | differential viability (reversal) ([6]; H69AR cells + 2 uM doxorubicin) 13.4% | inhibition [7] -4.73% | inhibition [8] 2.3% | growth inhibition [9] 10% | growth inhibition [10] 5.17% | viability increase [11] -2.21% | viability [12] 91.2% | viability [13] 97.3% | inhibition [14] 0.485% | RAM network inhibition [15] -1.02%
92.4%: viability [6, 16]
79%: viability [1]

CC1Cc2ccccc2N1C(=O)C12CCC(C)(C(=O)C1)C2(C)C (centres undefined)
inactive: Her2 level [2] 123% | viability [3] 136% | viability [4] 92.6% | viability [5] 82.1% | differential viability (reversal) ([6]; H69AR cells + 2 uM doxorubicin) 7.82% | inhibition [7] -5.47% | inhibition [8] -4.84% | growth inhibition [9] -23.2% | growth inhibition [10] -14.9% | viability increase [11] -0.66% | viability [12] 85% | viability [13] 89.9% | inhibition [14] 0.8% | RAM network inhibition [15] 6.06%
136%: viability [1]
74.3%: viability [6, 16]
82.1%: viability [6, 17]

COC(=O)CSC1=C(C#N)C(c2ccc(F)cc2)CC(=O)N1 (centres undefined)
80.6%: viability [6, 16]
80.8%: viability [6, 17]
109%: viability [1]
inactive: Her2 level [2] 105% | viability [3] 109% | viability [4] 101% | viability [5] 80.8% | differential viability (reversal) ([6]; H69AR cells + 2 uM doxorubicin) 0.195% | inhibition [7] -4.93% | inhibition [8] -4.75% | growth inhibition [9] 9% | growth inhibition [10] -15.4% | viability increase [11] -0.35% | viability [12] 100% | viability [13] 95.9% | inhibition [14] 0.905% | RAM network inhibition [15] -1.71%

COCCn1c(SCC(=O)Nc2ccc3c(c2)OCCO3)nc2c(c1=O)SC(C)C2 (centres undefined)
84.4%: viability [6, 17]
106%: viability [6, 16]
inactive: Her2 level [2] 110% | viability [3] 95% | viability [4] 108% | viability [5] 84.4% | differential viability (reversal) ([6]; H69AR cells + 2 uM doxorubicin) -21.9% | inhibition [7] -1.07% | inhibition [8] -2% | growth inhibition [9] -6.57% | growth inhibition [10] -5.1% | viability increase [11] -1.19% | viability [12] 102% | viability [13] 95.8% | inhibition [14] 1.71% | RAM network inhibition [15] -0.11%
95%: viability [1]

Cc1ccccc1Cn1cc(/C=N/n2cnnc2)c2ccccc21
95.4%: viability [6, 17]
82%: viability [6, 16]
inactive: Her2 level [2] 99.5% | viability [3] 100% | viability [4] 68.7% | viability [5] 95.4% | differential viability (reversal) ([6]; H69AR cells + 2 uM doxorubicin) 13.3% | inhibition [7] -2.6% | inhibition [8] 4.83% | growth inhibition [9] 7.88% | growth inhibition [10] 23.3% | viability increase [11] -4.78% | viability [12] 67.8% | viability [13] 61.6% | inhibition [14] 1% | RAM network inhibition [15] -0.25%
100%: viability [1]

CCC(C)OC(=O)C1=C(C)NC2=C(C(=O)C(C(=O)OC)C(C)C2)C1c1ccc(N(C)C)cc1 (centres undefined)
95.8%: viability [6, 17]
91.5%: viability [6, 16]
94.5%: viability [1]
inactive: Her2 level [2] 108% | viability [3] 94.5% | viability [4] 110% | viability [5] 95.8% | differential viability (reversal) ([6]; H69AR cells + 2 uM doxorubicin) 4.35% | inhibition [7] -2.11% | inhibition [8] -5.09% | growth inhibition [9] -3.15% | growth inhibition [10] -7.23% | viability increase [11] -0.39% | viability [12] 86% | viability [13] 75.7% | inhibition [14] 1.46% | RAM network inhibition [15] 8.17%

CCN1CCCC1CNC(=O)c1cc2c(=O)n(C)c3ccccc3c2n1C (centres undefined)
87.8%: viability [6, 17]
87%: viability [1]
inactive: Her2 level [2] 86.5% | viability [3] 87% | viability [4] 74.7% | viability [5] 87.8% | differential viability (reversal) ([6]; H69AR cells + 2 uM doxorubicin) 7.05% | inhibition [7] -0.4% | inhibition [8] 15.9% | growth inhibition [9] -1.93% | growth inhibition [10] -3.33% | viability increase [11] -5.23% | viability [12] 67.5% | viability [13] 66.2% | inhibition [14] 1.1% | RAM network inhibition [15] 2%
80.8%: viability [6, 16]
